Screens: PubChem, The Scripps Research Institute Molecular Screening Center
Only some compounds are listed: those with a hit (about 3.5% of all), similar ones and a draw of the others.
MITF inh – inhibitors of human MITF | AlphaScreen MITF homodimerization, bead proximity signal | inhibition, % at 2.6 µM | 0.91% of 650,000 active; in the data active means inhibition above about 50%
Target sequence (O75030 whole entry, looked up): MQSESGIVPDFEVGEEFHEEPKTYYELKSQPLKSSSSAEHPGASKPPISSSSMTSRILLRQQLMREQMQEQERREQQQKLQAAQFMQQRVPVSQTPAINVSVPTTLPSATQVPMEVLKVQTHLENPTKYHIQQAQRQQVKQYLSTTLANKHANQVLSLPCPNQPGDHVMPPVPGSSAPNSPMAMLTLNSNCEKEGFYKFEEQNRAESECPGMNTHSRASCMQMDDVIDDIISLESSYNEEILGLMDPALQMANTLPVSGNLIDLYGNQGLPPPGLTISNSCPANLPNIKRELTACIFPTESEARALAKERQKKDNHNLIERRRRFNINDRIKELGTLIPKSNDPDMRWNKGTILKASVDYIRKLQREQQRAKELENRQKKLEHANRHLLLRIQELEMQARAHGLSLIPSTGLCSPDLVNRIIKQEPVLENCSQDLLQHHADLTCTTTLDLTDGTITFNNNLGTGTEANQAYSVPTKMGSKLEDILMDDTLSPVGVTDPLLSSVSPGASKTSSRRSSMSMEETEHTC
GPR151 ag – human GPR151 activation; AID 1508602; 1% of 650,000 active; activation, % at 11.2 µM; Q8TDV0; PathHunter beta-arrestin GPR151 cells, luminescence; in the data active means activation above about 4.9%
FBW7 activator – human FBW7 E3 ligase activation, primary screen. Q969H0. AlphaScreen FBW7–phospho-cyclin E peptide binding, activator screen. normalized activity (activation), % at 26.1 µM. 0.13% of 650,000 active; in the data active means normalized activity above about 1.9%;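 further: purified mutant Fbw7 with reduced substrate affinity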
TEAD-YAP inh – TEAD-YAP interaction inhibition; HEK-TIYL cells, TEAD-Gal4/YAP UAS-luciferase luminescence; inhibition, % at 9.12 µM; 1.4% of 640,000 active; AID 1259422; in the data active means inhibition above about 32%
Numbers stand for hits; 0 = inactive.

SMILES | MITF inh | GPR151 ag | FBW7 activator | TEAD-YAP inh
O=C(Cn1cc2c(n1)CCCC2)N1CCCCC1 | 0 | 0 | 0 | 0
Cc1cc(NC(=O)c2ccc3c(c2)C(=O)N(CC2CCCO2)C3=O)no1 (stereo not drawn) | 0 | 0 | 0 | 0
Cc1ccnc(NC(=O)C(C)N2Cc3ccccc3C2=O)c1 (stereo not drawn) | 0 | 0 | 0 | 89
COc1ccc(NS(=O)(=O)c2ccc(Cc3ccc(S(=O)(=O)Nc4ccc(OC)cc4OC)cc3)cc2)c(OC)c1 | 0 | 0 | 0 | 37
O=C(NCC1CCCO1)c1ccc2c(=O)n(CC3CCCO3)c(SCC(=O)N3CCN(c4ccccc4)CC3)nc2c1 (stereo not drawn) | 0 | 0 | 0 | 32
COc1ccc(C2C(C(=O)Nc3cc(OC)c(OC)c(OC)c3)c3ccccc3C(=O)N2C)cc1 (stereo not drawn) | 0 | 0 | 0 | 54
O=C(NCCc1ccc(O)cc1)c1ccnc(N2CCN(c3ccccn3)CC2)c1 | 0 | 0 | 0 | 45.5
Cc1ccc(N2NC3(CCCCCC3)NC2=S)cc1 | 0 | 0 | 0 | 0
COc1ccccc1/C=N/Nc1nc(-c2ccccc2)cc(=O)[nH]1 | 0 | 0 | 0 | 50
CCOC(=O)C1=C(C(=O)OCC)SC(=C2C(=S)C(C)(C)N(C(=O)COc3ccc4ccccc4c3)c3c(C)cccc32)S1 | 0 | 0 | 0 | 0
c1cc(-n2cnc3c(NC4CC4)nc(NCCN4CCOCC4)nc32)cs1 | 0 | 0 | 0 | 41.0
CN(C)c1ccc(C2NC(CCl)CO2)cc1 (stereo not drawn) | 0 | 0 | 0 | 0
CC(=O)Nc1cccc(-c2cccc3cnc(Nc4ccc(-n5cnc(C)n5)cc4)nc23)c1 | 0 | 0 | 0 | 57
O=C(CN1CCN(CC(=O)Nc2ccc(Cl)c(C(F)(F)F)c2)CC1)Nc1ccc(F)cc1 | 0 | 0 | 0 | 0
c1ccc(OCCSc2nnc3sc4ccccc4n23)cc1 | 0 | 0 | 0 | 71
CC(=O)N1CCN(Cc2ccc3c(c2)CN(Cc2ccc(C)o2)CCO3)CC1 | 0 | 0 | 0 | 0
Cc1nc(C)n(-c2ccc(Nc3ncc4ccc(-c5cn[nH]c5)cc4n3)cc2)n1 | 0 | 0 | 0 | 73
Cc1ccc(C(=O)Nc2sc3c(c2C(N)=O)CCCCC3)o1 | 0 | 0 | 0 | 55
Cc1ccccc1-c1nnc(SCC(=O)Nc2ccc(N(C)C)cc2)o1 | 0 | 0 | 0 | 0
COc1cc(C(=O)N/N=C(\C)c2ccc(N)cc2)cc(OC)c1OC | 0 | 0 | 0 | 49
CCCCC(=O)Nc1c2c(nc3c1CCC3)CCCC2 | 0 | 0 | 0 | 0
CCOC(=O)/C(C#N)=N/Nc1ccccc1C#N | 52 | 0 | 0 | 0
CC1=C(C(=O)Nc2cccc(F)c2)C(c2cccnc2)C2=C(CCCC2=O)N1 (stereo not drawn) | 0 | 0 | 0 | 0
CC(=O)Nc1ccc2c(c1)CCN2C(=O)C1CCCC1 | 0 | 0 | 0 | 0
CCOC(=O)C1=C(C)Nc2ncnn2C1c1cc(Br)c(OC)c(OC)c1 (stereo not drawn) | 0 | 0 | 0 | 50
SMILES | MITF inh | GPR151 ag | FBW7 activator | TEAD-YAP inh
CCOC(=O)c1c(CNCCN(CC)CC)n(C)c2cc(Br)c(O)cc12 | 0 | 0 | 0 | 0
C(=N\N1CCN(Cc2cccc3ccccc23)CC1)/c1ccncc1 | 0 | 0 | 0 | 0
CN(C)c1ccc(C2N(C)c3ccccc3N2C)cc1 | 0 | 0 | 0 | 47
CS(=O)(=O)c1ccc(C(=O)OCc2cccc(C(F)(F)F)c2)cc1[N+](=O)[O-] | 0 | 0 | 0 | 52.3
CCNc1ccc(C(=O)N/N=C(\C)c2cccs2)cc1[N+](=O)[O-] | 0 | 0 | 0 | 50
Nc1ncnc(NNC(=O)CNC(=O)c2cc(Br)ccc2Cl)c1[N+](=O)[O-] | 0 | 0 | 0 | 0
CCOc1ccc(C(=O)Nc2ccc(S(=O)(=O)N3CCCCC3c3cccnc3)cc2)cc1 (stereo not drawn) | 0 | 0 | 0 | 33.2
Cc1ccc2c(c1)N(C(=O)CCC(=O)N1CCCCC1)CC(C)O2 (stereo not drawn) | 0 | 0 | 0 | 0
COc1cc(-c2cccc3cnc(Nc4ccc(-n5cnc(C)n5)cc4)nc23)ccn1 | 0 | 0 | 0 | 0
Nc1ccc(-c2cnc3c(Nc4ccccc4)nccn23)cc1 | 0 | 0 | 0 | 53
O=C(CN1CCCCCC1)N/N=C/c1ccccc1 | 0 | 0 | 0 | 0
CC(=O)Nc1ccc(S(=O)(=O)N(C)Cc2ccccc2)cc1 | 0 | 0 | 0 | 0
CC(C)N(CCNc1nc(-c2cccc(N)c2)nc2c1ncn2-c1ccsc1)C(C)C | 0 | 0 | 0 | 59
N#CC(C#N)=C(N)/C(C#N)=C/c1cccn1-c1ccc(S(N)(=O)=O)cc1 | 0 | 0 | 0 | 0
